The results in this text go back to PubChem BioAssay.

The target of one experiment is Albumin (Bos taurus) (UniProt P02769). Nature of the experiment: compounds binding labelled BSA control protein – biochemical, small-molecule microarray, Alexa647 label, 635/667 nm fluorescence, artefact control for SMM control protein annotation, profiling panel (AID 1118).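 Further: score merges 667 nm emission intensity and signal-to-noise per printed compound spot.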 The settings on record: BSA-A647 binding, fluorescence 635 nm, higher = more signal.
Chain of Albumin (Bos taurus) (P02769 whole entry, looked up): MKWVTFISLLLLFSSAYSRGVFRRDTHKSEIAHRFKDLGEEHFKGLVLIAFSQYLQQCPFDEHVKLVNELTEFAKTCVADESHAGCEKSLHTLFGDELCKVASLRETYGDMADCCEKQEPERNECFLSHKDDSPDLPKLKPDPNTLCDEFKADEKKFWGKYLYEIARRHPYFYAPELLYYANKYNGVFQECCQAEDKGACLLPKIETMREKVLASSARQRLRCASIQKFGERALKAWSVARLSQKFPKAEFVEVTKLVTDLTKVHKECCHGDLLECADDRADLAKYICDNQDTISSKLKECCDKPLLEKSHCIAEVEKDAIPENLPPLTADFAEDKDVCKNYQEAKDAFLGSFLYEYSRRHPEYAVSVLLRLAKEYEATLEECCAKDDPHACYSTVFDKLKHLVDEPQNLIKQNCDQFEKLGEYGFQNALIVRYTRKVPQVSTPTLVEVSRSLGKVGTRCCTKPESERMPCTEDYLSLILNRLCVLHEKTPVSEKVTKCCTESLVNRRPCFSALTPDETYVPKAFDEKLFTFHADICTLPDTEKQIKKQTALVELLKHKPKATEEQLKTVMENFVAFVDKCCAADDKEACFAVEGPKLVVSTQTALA
The nature of experiment [1]: probe aXIP binding to arrayed compounds – biochemical, NeuroSMM set, 635/667 nm fluorescence, primary screen (AID 1119).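 Further: probe is the protein aXip251-270 applied at 1 µg/mL to compound-printed slides; binding of probe to printed compounds measured as 667 nm fluorescence plus signal to noise.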 The settings on record: small-molecule microarray, higher = more signal, called active from +8 up or from −8 down.
The nature of experiment [2]: probe aNOTCH3 binding on compound microarray – biochemical, small-molecule microarray, 635/667 nm fluorescence, primary screen (AID 1120).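 Further: probe is a biotin-tagged antibody raised against NOTCH3 rather than NOTCH3 protein; score merges spot fluorescence near 667 nm with spot signal to noise.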 Particulars: higher = more signal.
A short description of experiment [3]: probe aNOTCH2 binding on compound microarray – biochemical, small-molecule microarray, 635/667 nm fluorescence, primary screen (AID 1121).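 Further: score merges feature fluorescence read at 667 nm with its signal to noise.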 The settings on record: higher = more signal.
Experiment [4] addresses Carbonic anhydrase 2 (Homo sapiens) (UniProt P00918). Description: compounds binding carbonic anhydrase 2 – biochemical, small-molecule microarray, Alexa647-labelled CAII, profiling panel (AID 1122). The settings on record: CAII-A647 binding fluorescence, higher = more signal.
The nature of experiment [5]: COS7 lysate on small-molecule microarray, probe aHis, 635 nm (AID 1123).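 Further: z-score combines 667nm fluorescence intensity with signal-to-noise per printed compound spot.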 Particulars: COS7 cell lysate, fluorescence, higher = more signal.
The nature of experiment [6]: probe aLAP1 signal on lysate-treated microarray – cell lysate, small-molecule microarray, COS7 lysate, primary screen (AID 1124).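 Further: lysate comes from COS7 cells expressing LAP1 and is applied at 0.3 µg/mL; score merges spot fluorescence near 667 nm with signal-to-noise over triplicate slides.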 Particulars: probe aLAP1, fluorescence, higher = more signal.
The subject of the next experiment is Sam68 (KHDRBS1). Description: compounds binding KHDRBS1 protein – biochemical, small-molecule microarray, 635 nm fluorescence, primary screen (AID 1125).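 Further: score merges 667 nm channel intensity with signal to noise over triplicate slides.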 Particulars: higher = more signal.
Experiment [7] concerns Chordin-like protein 2 (CHRDL2). Nature of the experiment: compounds binding chordin-like 2 – biochemical, small-molecule microarray, 635 nm fluorescence, primary screen (AID 1126).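 Further: printed compound slides probed with Chrdl2 protein at 4 µg/mL for 1 h at 4 C; score merges 667 nm emission intensity with signal to noise over three replicate slides.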 The settings on record: fluorescence 635 nm, higher = more signal.
Experiment [8] concerns the target Concanavalin-A (Canavalia ensiformis) (UniProt P02866). Description: compounds binding concanavalin A lectin – biochemical, small-molecule microarray, Alexa647 label, 635 nm, artefact control for SMM control protein annotation, primary screen (AID 1127).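 Further: z combines 667 nm emission intensity with signal-to-noise across three replicate slides.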 The settings on record: ConA-A647 binding fluorescence, higher = more signal.
Experiment [9] can be described thus: compounds binding Alexa647 anti-His antibody – biochemical, small-molecule microarray, 635 nm fluorescence, artefact control for SMM control protein annotation, primary screen (AID 1128).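 Further: score merges feature fluorescence with signal-to-noise for each printed compound spot.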 The settings on record: higher = more signal.
Experiment [10] deals with Human papillomavirus type 1a E7 protein (residues 1-88). Nature of the experiment: HPV1a E7 small-molecule binders, primary screen, biochemical, small-molecule microarray, residues 1-88, 635 nm (AID 1129). The settings on record: small-molecule microarray binding, fluorescence 635 nm; higher = more signal.
The target in experiment [11] is Focal adhesion kinase 1 (Homo sapiens) (UniProt Q05397). Description: PTK2 protein binding on printed compound slides – biochemical, small-molecule microarray, 635/667 nm fluorescence, BSA, DTT, primary screen (AID 1130).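 Further: composite of spot emission at 667 nm and signal to noise over triplicate slides.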 Particulars: 635 nm fluorescence, higher = more signal.
Chain of Focal adhesion kinase 1 (Homo sapiens) (Q05397 whole entry, looked up): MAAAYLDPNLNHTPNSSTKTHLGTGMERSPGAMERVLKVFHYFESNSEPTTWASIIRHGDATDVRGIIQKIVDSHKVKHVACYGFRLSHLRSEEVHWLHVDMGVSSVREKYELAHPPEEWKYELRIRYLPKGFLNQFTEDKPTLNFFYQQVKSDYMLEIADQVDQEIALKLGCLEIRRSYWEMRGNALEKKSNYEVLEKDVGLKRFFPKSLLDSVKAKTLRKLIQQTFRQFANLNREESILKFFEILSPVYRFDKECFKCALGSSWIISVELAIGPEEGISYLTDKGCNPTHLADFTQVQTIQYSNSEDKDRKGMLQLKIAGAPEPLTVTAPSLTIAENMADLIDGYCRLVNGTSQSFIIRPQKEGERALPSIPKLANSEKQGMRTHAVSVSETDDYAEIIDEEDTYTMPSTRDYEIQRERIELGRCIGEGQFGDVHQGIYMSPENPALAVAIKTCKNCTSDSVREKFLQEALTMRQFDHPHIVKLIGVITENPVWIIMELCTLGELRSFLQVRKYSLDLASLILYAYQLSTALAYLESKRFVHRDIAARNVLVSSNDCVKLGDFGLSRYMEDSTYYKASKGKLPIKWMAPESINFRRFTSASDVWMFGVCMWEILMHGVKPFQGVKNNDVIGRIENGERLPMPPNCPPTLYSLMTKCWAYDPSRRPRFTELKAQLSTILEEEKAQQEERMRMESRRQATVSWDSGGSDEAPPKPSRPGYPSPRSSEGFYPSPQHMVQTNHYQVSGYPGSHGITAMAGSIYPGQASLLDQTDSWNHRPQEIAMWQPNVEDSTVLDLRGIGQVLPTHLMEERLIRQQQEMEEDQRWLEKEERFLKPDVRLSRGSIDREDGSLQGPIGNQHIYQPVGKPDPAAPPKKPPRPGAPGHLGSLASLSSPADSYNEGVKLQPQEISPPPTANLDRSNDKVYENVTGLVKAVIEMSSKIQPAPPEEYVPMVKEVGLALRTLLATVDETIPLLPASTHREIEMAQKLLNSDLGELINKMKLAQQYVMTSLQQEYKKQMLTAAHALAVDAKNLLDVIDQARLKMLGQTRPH
Experiment [12] concerns Fibrinogen (Alexa647-labelled). Nature of the experiment: Alexa647-fibrinogen binding to printed small molecules – biochemical, small-molecule microarray, 635/667 nm fluorescence, artefact control for SMM control-protein annotation, profiling panel (AID 1131).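 Further: z-score merges 667 nm fluorescence with per-spot signal-to-noise over triplicate slides.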 The settings on record: fibrinogen-A647 binding fluorescence, higher = more signal.
Experiment [13] addresses Follistatin (Homo sapiens) (UniProt P19883). Description: FST protein binding to printed compounds – biochemical, small-molecule microarray, 635/667 nm fluorescence, primary screen (AID 1132). Particulars: 635 nm fluorescence, higher = more signal.
Experiment [14] concerns the target Fibroblast growth factor 2 (Homo sapiens) (UniProt P09038). Description: basic fibroblast growth factor binding to printed compounds – biochemical, small-molecule microarray, 635/667 nm fluorescence, primary screen (AID 1133). The settings on record: FGF2, fluorescence 635/667, higher = more signal.
The nature of experiment [15]: JC-1 mitochondrial potential readout, lung cancer cells – cell-based, A549, JC-1 fluorescence, basal, 24 h, 100 nL, profiling panel (AID 1138).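 Further: A549 lung adenocarcinoma cells under basal conditions with no added stimulus; test concentration not given here.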 Particulars: higher = more signal.
In the next experiment the test system is Lefty1. Nature of the experiment: Lefty1 protein binding to printed compounds – biochemical, small-molecule microarray, 635/667 nm fluorescence, primary screen (AID 1139). The settings on record: fluorescence 635/667, higher = more signal.
The subject of experiment [16] is wheat germ agglutinin (Triticum aestivum), Alexa647-labelled. Description: Alexa647-WGA lectin binding to printed small molecules – biochemical, small-molecule microarray, 635/667 nm fluorescence, artefact control for SMM control-protein annotation, profiling panel (AID 1140).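 Further: score merges 667 nm feature emission with signal to noise over triplicate slides.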 The settings on record: WGA-A647 binding, 635 nm fluorescence, higher = more signal.
Experiment [17] concerns the target Luciferin 4-monooxygenase (Photinus pyralis) (UniProt P08659). Nature of the experiment: inhibition of purified Photinus pyralis luciferase – biochemical, luminescence, purified enzyme, 2006 set, primary screen (AID 1141).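 Further: cell-free assay with purified firefly luciferase at 100 ng per well in PBS; test concentration not given here.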 Particulars: purified firefly luciferase, SteadyGlo luminescence, 30 min; higher = more signal, called active from +8 up or from −8 down.

The structures appear in SMILES notation. The source made the active and inactive calls.

Chain of Luciferin 4-monooxygenase (Photinus pyralis) (P08659 whole entry, looked up): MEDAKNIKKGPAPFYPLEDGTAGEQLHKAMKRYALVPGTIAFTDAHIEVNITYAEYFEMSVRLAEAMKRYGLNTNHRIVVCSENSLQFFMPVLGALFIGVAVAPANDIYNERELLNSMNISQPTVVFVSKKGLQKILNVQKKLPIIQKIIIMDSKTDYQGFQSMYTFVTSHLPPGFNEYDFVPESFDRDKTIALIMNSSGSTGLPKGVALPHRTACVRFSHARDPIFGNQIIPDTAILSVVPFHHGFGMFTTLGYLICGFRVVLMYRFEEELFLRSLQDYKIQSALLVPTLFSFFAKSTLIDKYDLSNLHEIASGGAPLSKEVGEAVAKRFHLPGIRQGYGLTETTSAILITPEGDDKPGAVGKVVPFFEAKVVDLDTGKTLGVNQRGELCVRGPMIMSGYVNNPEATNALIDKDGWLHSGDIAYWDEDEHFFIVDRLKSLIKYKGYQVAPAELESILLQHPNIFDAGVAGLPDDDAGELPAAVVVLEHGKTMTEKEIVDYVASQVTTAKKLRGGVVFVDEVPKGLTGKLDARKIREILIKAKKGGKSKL
Chain of Fibroblast growth factor 2 (Homo sapiens) (P09038 whole entry, looked up): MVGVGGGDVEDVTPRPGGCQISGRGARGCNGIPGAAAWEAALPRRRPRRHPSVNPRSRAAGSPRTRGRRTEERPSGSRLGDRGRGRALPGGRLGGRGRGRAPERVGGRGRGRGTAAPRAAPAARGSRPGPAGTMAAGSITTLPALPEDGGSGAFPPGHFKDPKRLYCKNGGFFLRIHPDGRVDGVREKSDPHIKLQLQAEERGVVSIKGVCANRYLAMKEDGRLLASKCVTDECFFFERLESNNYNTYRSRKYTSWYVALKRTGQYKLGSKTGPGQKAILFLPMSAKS
Chain of Concanavalin-A (Canavalia ensiformis) (P02866 whole entry, looked up): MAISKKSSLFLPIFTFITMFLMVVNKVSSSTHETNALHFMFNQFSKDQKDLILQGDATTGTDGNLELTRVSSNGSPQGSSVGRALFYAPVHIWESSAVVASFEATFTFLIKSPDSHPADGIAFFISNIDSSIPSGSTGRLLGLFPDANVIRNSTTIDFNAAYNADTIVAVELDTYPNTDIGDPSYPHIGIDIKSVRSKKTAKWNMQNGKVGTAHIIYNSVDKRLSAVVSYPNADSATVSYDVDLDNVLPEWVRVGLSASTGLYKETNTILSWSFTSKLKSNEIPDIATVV
Chain of Follistatin (Homo sapiens) (P19883 whole entry, looked up): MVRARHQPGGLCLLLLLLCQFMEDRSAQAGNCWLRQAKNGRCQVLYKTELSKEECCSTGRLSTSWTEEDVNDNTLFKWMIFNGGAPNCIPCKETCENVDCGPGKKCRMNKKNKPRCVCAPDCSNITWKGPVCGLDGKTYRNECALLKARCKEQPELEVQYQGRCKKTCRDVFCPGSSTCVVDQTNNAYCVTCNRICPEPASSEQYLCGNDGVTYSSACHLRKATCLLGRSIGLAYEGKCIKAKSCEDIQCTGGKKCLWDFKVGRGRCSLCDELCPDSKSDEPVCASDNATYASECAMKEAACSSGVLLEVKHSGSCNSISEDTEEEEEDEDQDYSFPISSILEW

As to `COc1ccc(C(=O)Nc2ccc(CN3C(=O)[C@]4(O[C@H](CCO)[C@@H]([Si](C)(C)c5ccc(OC)cc5)[C@@H]4C)c4ccccc43)cc2)cc1`, the composite z-score is 0.357 with Albumin (Bos taurus); 0.149 in experiment [2]; -0.0891 in experiment [3]; 0.283 in [4]; 0.417 in experiment [5]; -0.337 in experiment [6]. Moreover, the composite z-score in the experiment on Sam68 (KHDRBS1) stood at 1.22; in experiment [7], 0.531; in [8] it was 1.09; in experiment [9], 0.215; in experiment [10] it was 1.06; in experiment [11] it was 0.246. Besides, the composite z-score was determined as 0.599 in experiment [12]; 0.995 in experiment [13]; 0.894 in experiment [14]; 1.36 in the experiment on Lefty1; 0.526 in experiment [16]. Further, in experiment [1], the composite Z-score is 0.377 (inactive). The z-score in experiment [15] was -1.41; in [17], 0.362 (inactive).
As for `CC(C)=CCCC(C)=CC(O)C1C=CC2C(=O)N(C)C(=O)C2N1Nc1ccccc1` (stereo not given), the composite z-score is 0.919 with Albumin (Bos taurus); 0.286 in [2]; -0.011 in experiment [3]; 0.435 in [4]; 2.66 in [5]; 0.309 in experiment [6]. Besides, the composite z-score in the experiment on Sam68 (KHDRBS1) is 1.3; in [7], 1.28; in experiment [8], 1.18; in experiment [9], 1.17; in experiment [10] it was 1.21; in [11], 0.832. Also, the composite z-score in [12] turned out to be 1.03; in experiment [13] it was 1.38; in experiment [14] it was 0.709; in the experiment with Lefty1, 1.08; in experiment [16], 1.22. Moreover, the composite Z-score in experiment [1] was -0.305 (inactive). Also, the values for the z-score in [15] and in experiment [17] were 0.797 and 0.15 (inactive), respectively.
On to `CN1C(=O)C2C=CC(C(O)c3ccco3)N(Nc3ccccc3)C2C1=O` (stereo not given), for which the composite z-score in the experiment with Albumin (Bos taurus) was -0.152; in experiment [2], 0.0974; in experiment [3], -0.0267; in experiment [4], 0.803; in experiment [5], -0.039; in experiment [6] it was 0.574. The composite z-score with Sam68 (KHDRBS1) was 0.68; in experiment [7] it was 0.685; in experiment [8] it was 0.477; in experiment [9], 1.72; in experiment [10], 0.103; in experiment [11], -0.0653. For the same molecule, the composite z-score in [12] amounted to 0.822; in experiment [13] it was 0.861; in experiment [14] it was 0.33; in the experiment with Lefty1, 0.332; in experiment [16], 0.594. Moreover, in [1], the composite Z-score was 0.472 (inactive). In addition, the figures for the z-score in [15] and in [17] were 0.207 and 0.0206 (inactive), respectively.
With `COC(=O)[C@]1(CCC(=O)OC(C)(C)C)N=C(c2ccc(OCCCO)cc2)O[C@@H]1c1ccccc1CN=[N+]=[N-]`, the composite z-score in the experiment with Albumin (Bos taurus) was -0.325; in experiment [2], -0.0284; in experiment [3] it was 0.0059; in [4], 0.675; in experiment [5] it was 1.72; in [6], -0.46. Moreover, the composite z-score in the experiment on Sam68 (KHDRBS1) was 0.866; in experiment [7] it was -1.04; in experiment [8], 0.779; in experiment [9], 0.0121; in [10], 1.06; in experiment [11], 0.348. For the same molecule, the composite z-score in [12] was 0.666; in experiment [13], 1.13; in experiment [14], 0.283; in the experiment with Lefty1 it was -0.477; in [16] it was 0.095. Besides, the composite Z-score in experiment [1] was -1.26 (inactive). The z-score in experiment [15] was -0.208; in experiment [17] it was -0.76 (inactive).
For `COC(=O)[C@@]1(CCC(=O)OC(C)(C)C)N=C(c2ccc(OCCCO)cc2)O[C@H]1c1ccccc1N=[N+]=[N-]`, the composite z-score in the experiment with Albumin (Bos taurus) was 0.373; in experiment [2], -0.076; in experiment [3], -0.127; in experiment [4], 0.508; in experiment [5], 1.95; in [6] it was 0.333. For the same molecule, the composite z-score with Sam68 (KHDRBS1) is 0.201; in [7], -0.436; in [8], 0.721; in experiment [9], 0.421; in [10], 1.17; in experiment [11], 0.723. The composite z-score in experiment [12] worked out at 0.942; in experiment [13] it was 1.24; in experiment [14], 0.0436; with Lefty1 it was 0.303; in [16], 0.658. In addition, the composite Z-score in experiment [1] is 0.455 (inactive). Also, the z-score was 1.01 in experiment [15] and -7.29 (inactive) in [17].
